# Results published in PubChem BioAssay (NCI).
# Compounds without any hit were thinned out: in the full panel of roughly 79,000, 15% have a hit. Values without a mark were called inactive. Activity calls are given as the source filed them. Cut-off read from the data, not from the text of the source: active = growth inhibition above about 70%; inactive = the rest.
# Columns and labels:
# [1] = NCI Yeast Anticancer Drug Screen. Data for the rad50 strain (AID 155);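 note: 0% = growth of vehicle-only cultures of the same strain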; conditions: S. cerevisiae rad50 strain growth inhibition; at 50.0 µM; stronger effect = higher value
# In short: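 Growth of the mutant yeast was measured after compound exposure and referenced to vehicle-treated cultures.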
# [2] = NCI Yeast Anticancer Drug Screen. Data for the mec2-1 strain (AID 157); conditions: S. cerevisiae mec2-1 strain, at 50.0 µM, stronger effect = higher value
# In short: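 Compounds were applied to mec2-1 yeast cells. Their growth was then compared with that of vehicle-treated cultures to give growth inhibition.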
# [3] = NCI Yeast Anticancer Drug Screen. Data for the sgs1 mgt1 strain (AID 161);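 note: 0% = growth of cultures given vehicle only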; conditions: S. cerevisiae sgs1 mgt1 strain, at 50.0 µM, stronger effect = higher value
# In short: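 Growth of a repair-deficient yeast mutant was monitored after compound treatment and expressed as inhibition relative to vehicle-treated cultures.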
# [4] = NCI Yeast Anticancer Drug Screen. Data for the cln2 rad14 strain (AID 165);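 note: 0% = growth equal to vehicle treated cultures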; conditions: S. cerevisiae cln2 rad14 strain, at 50.0 µM, stronger effect = higher value
# In short: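 Strain: cln2 rad14 yeast, altered in cell cycle control and DNA damage repair. Read-out: growth inhibition vs vehicle.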
# [5] = NCI Yeast Anticancer Drug Screen. Data for the bub3 strain (AID 167); conditions: S. cerevisiae bub3 mutant strain, at 50.0 µM, stronger effect = higher value
# In short: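 Whole-cell yeast assay. The mutant strain was incubated with compounds, and growth inhibition was determined by comparison with vehicle-treated cells.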
# [6] = NCI Yeast Anticancer Drug Screen. Data for the mlh1 rad18 strain (AID 175); conditions: S. cerevisiae mlh1 rad18 strain growth inhibition; at 50.0 µM; stronger effect = higher value
# In short: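 A repair-deficient yeast strain is exposed to test compound, and growth is scored relative to vehicle-treated controls.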
SMILES,growth inhibition [1],growth inhibition [2],growth inhibition [3],growth inhibition [4],growth inhibition [5],growth inhibition [6]
CSc1ncc2c(C#N)c3ccccn3c(=O)c2n1,6.65%,-7%,11.2%,-1.5%,14.4%,-17.5%
O=C(OC1COC(n2c(=O)oc3cc(Br)c(Cl)cc32)C(OC(=O)c2ccccc2)C1OC(=O)c1ccccc1)c1ccccc1 (stereo not given),4.55%,-2.25%,-8.15%,-3.05%,4.85%,14.4%
CCOC(=O)Cn1c(=O)[nH]c(=O)c2[nH]cnc21,9.85%,-5.35%,-1.3%,9.35%,13.3%,23.8%
CCCCCCCCCCCCCCCCOc1ccc(S(=O)(=O)N/N=c2/sc(-c3ccccc3Cl)nn2C)cc1C(=O)O,-18.6%,-20.2%,13.3%,-18.2%,6.9%,-4.15%
CC(C)c1ccc(OCC2CCCO2)cc1 (stereo not given),37.4%,0.95%,39%,41.7%,28.9%,27.4%
COc1ccc(Br)cc1C1SCC(=O)N1c1nncs1 (stereo not given),12%,7.7%,26.8%,11.2%,16.4%,23.8%
CC/C(=C\c1ccccc1OC)c1ccncc1,14.2%,-0.1%,30.4%,12.2%,36.6%,1.55%
O=c1n(-c2ccccc2)c(=O)n2c(=O)n(-c3ccccc3)c(=O)n12,-23.4%,-1.55%,-10.7%,-44.9%,-9%,1.15%
O=c1cc(Nc2ccccc2)c2ccccc2[nH]1,-3.3%,-20.1%,7.3%,12.6%,-15.3%,23.3%
CCOc1ccc2nc(NC(=O)C(=O)C(C(=O)c3ccccc3-c3ccccc3)C3OC(=O)c4ccccc43)sc2c1 (stereo not given),-18.7%,23.9%,-19%,23.1%,-32.1%,-28.6%
S=C(NCc1ccc(Cl)c(Cl)c1)Nc1ccccc1,98% (active),99.2% (active),99% (active),98.2% (active),97.3% (active),98% (active)
O=C1c2ccccc2-c2ccc(-n3c(=O)c4ccccc4c4ccccc4c3=O)cc21,28.6%,-1.7%,29.8%,16.1%,8.35%,25.4%
NCCn1ccnc1,13.3%,1.7%,-1.75%,-19.8%,-3.15%,1.4%
Cc1cccc(C(C)C)c1NC(=O)C(=O)C(C#N)c1ccc(CC#N)cc1 (stereo not given),-27.9%,2.4%,17.9%,-40%,1.55%,14.2%
CN(C)CCCNC(=O)c1cc(NC(=O)c2cc(NC(=O)c3cc(NC(=O)CCCn4ccc(CO)c4CO)cn3C)cn2C)cn1C,6.6%,-8.6%,-5.35%,31.6%,4.8%,8.35%
c1ccc2c(c1)CCC(C1=NC3CCCCC3N1)=N2 (stereo not given),-1.25%,3.7%,1.1%,-47.3%,6.3%,1.85%
CC(C)CCCC(C)C1CCC2C3CC=C4CC(OC(=O)C(Cl)(Cl)Cl)CCC4(C)C3CCC12C (stereo not given),-7.65%,-7.55%,-0.7%,-27.1%,-28.1%,-5.4%
Cc1ccccc1NCS(=O)(=O)O,18.2%,-18.3%,13.2%,-6.35%,-14.8%,4.6%
COc1ccc(-c2cc(C(=O)O)c3cccc(C)c3n2)cc1,35.6%,-1.7%,35%,36.1%,23.8%,47.1%
CCCn1c(SCC)c2ccccc2c1-c1nc(F)nc(F)n1,-11.8%,-21.8%,-6.75%,18.9%,-20.7%,4.1%

SMILES,growth inhibition [1],growth inhibition [2],growth inhibition [3],growth inhibition [4],growth inhibition [5],growth inhibition [6]
CN(C)CCOC(=O)C(O)C1CCCCC1 (stereo not given),-14.3%,12.8%,5.5%,18.4%,15.2%,-19.9%
COc1ccc(-n2c(N)c(C#N)c(C#N)c2-c2ccco2)cc1,6.7%,9%,-9.3%,-20.1%,-25.4%,-39%
OC1(C#Cc2ccccc2)c2ccccc2C(O)(C#Cc2ccccc2)c2ccccc21 (stereo not given),9.95%,-11.8%,1.6%,14.1%,-10.3%,10.1%
O=C(NNC(=O)c1ccc2ccccc2n1)c1ccc2ccccc2n1,5.2%,2.45%,12.3%,9.8%,0.2%,16.6%
CC(C)(CN1CCCCC1)C(=O)/C=C/c1ccc(Br)cc1,66.9%,22.8%,59.6%,41.4%,47.8%,55.6%
COc1cc2oc(-c3ccc(O)cc3)c(OC3OC(C)C(O)C(O)C3O)c(=O)c2c(O)c1OC (stereo not given),0.45%,-13.8%,-15.6%,9.4%,-7.95%,-74.6%
CCC(C)(C)c1ccc(OCCOC(C)=O)cc1,3.1%,-11.8%,26.1%,-13.7%,18.7%,23.1%
Nc1cccc(OCC(O)CN2CCN(c3ccccc3)CC2)c1 (stereo not given),3.7%,8.6%,0.1%,-2.55%,-1%,14.7%
CCNC(=O)[B-][N+](C)(C)C,6.75%,0.05%,3.75%,35.4%,-12.4%,4.5%
N#CC(C#N)=Cc1cccc(Oc2ccccc2)c1,57.1%,-2.8%,9.6%,8.65%,-8.65%,-15.7%
Cc1ccccc1C1OC2=C(Nc3ccc([N+](=O)[O-])cc3N2)C1=O (stereo not given),37.5%,21.4%,38%,20.2%,27.2%,45.6%
CC(C)CCCCC(C)(C)OC(=O)NC(N)=O,7.25%,2%,12.2%,17.1%,-17.6%,9.85%
CC[n+]1nc2ccccc2c(=Nc2ccccc2[N+](=O)[O-])[n-]1,11.8%,13.1%,12.3%,29.4%,25.2%,7.15%
CC(Oc1ccc(OCC2CCCCC2)cc1)C(=O)OCC(=O)c1ccc(-c2ccccc2)cc1 (stereo not given),-9.75%,-7.4%,-19.1%,-3.15%,-7.7%,-11.3%
CCOc1c(N=Nc2ccccc2Cl)c(-c2ccccc2)nn1C(N)=S,6.75%,16.9%,-1.95%,6.1%,-3.95%,15.6%
COC(=O)c1ccc(C(=O)OC)c2nc3ccccc3nc12,13.1%,9.35%,8.45%,8.9%,15.1%,7.6%
CCC(c1ccc(N(CC)CC)cc1[N+](=O)[O-])c1ccc(N(CC)CC)cc1[N+](=O)[O-],29%,26.4%,44.5%,36.5%,28.9%,20.1%
O=C(O)/C=C/c1cnc[nH]1,-4.9%,-2.3%,-5.65%,11.9%,9.65%,-1%
CC(N)C(c1ccccc1)c1ccccc1 (stereo not given),19.5%,15.8%,7.15%,11.3%,33.6%,19.4%
O=C(O)c1ccc2sc3ccccc3c(=O)c2c1,14.9%,32.8%,33.3%,-21.2%,21.7%,39%
